Screens as filed in PubChem.
An excerpt weighted towards active compounds, which were near 2.9% of everything screened.
MEKK2mut PB1 HTS: signal of MEK5 binding to mutant human MEKK2 PB1 domain. bead flow cytometry, Alexa488-MEK5 binding to MEKK2 mutant. percent response, % at 10 µM. 290,000 compounds, 0.35% hits. AID 1530; in the data active = percent response above about 24%, passing the limit was not always enough
GRK2 aptamer HTS: blocks RNA aptamer binding to human GRK2; AID 488847; inhibition of aptamer binding, % at 10 µM; 330,000 compounds, 0.59% hits; bead flow cytometry, FAM-aptamer displacement from GRK2;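 active = inhibition of aptamer binding above 40%, roughly 3 SD of noise, on plates passing a quality check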;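 note: median bead fluorescence of bound FAM aptamer so fluorescent compounds give negative values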
Target sequence (P25098 whole entry, looked up): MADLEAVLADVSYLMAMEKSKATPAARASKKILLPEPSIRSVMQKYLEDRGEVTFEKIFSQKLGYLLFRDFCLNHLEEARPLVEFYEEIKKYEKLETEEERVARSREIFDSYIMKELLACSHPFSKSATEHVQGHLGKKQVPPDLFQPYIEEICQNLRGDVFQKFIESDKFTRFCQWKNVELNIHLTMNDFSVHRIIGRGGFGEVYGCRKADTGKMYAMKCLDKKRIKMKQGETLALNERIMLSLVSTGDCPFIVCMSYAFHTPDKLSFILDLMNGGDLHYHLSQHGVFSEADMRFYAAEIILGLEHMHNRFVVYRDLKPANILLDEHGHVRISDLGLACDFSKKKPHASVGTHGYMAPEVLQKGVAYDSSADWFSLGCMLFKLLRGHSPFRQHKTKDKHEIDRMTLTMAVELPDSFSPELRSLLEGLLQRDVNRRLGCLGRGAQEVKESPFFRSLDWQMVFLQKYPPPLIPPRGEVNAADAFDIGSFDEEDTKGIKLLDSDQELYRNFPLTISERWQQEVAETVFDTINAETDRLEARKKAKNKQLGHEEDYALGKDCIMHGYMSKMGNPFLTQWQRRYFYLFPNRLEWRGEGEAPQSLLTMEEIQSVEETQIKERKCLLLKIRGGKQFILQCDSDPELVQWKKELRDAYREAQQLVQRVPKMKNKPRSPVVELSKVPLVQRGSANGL
MEKK3 PB1 HTS: modulators (inhibitors or enhancers) of MEK5 binding to human MEKK3 PB1 domain; AID 1529; bead-based flow cytometry, Alexa488-MEK5 binding to MEKK3; actives lie on both sides; 0 = blocked by unlabeled MEK5, 100 = vehicle; 290,000 compounds, 1.4% hits; binding response (% of control), % at 10 µM;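 active = binding response more than 3 SD above or below the average of its plate-row segment, actives on both sides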;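 note: Alexa488 bead fluorescence after subtracting the streptavidin-only scavenger bead signal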
MEKK2wt PB1 HTS: raises or lowers MEK5 binding to wildtype human MEKK2 PB1 domain | AID 1531 | 290,000 compounds, 1.1% hits | binding response (% of control), % at 10 µM | bead flow cytometry, Alexa488-MEK5 binding to MEKK2 WT; actives lie on both sides; in the data active = binding response below about 67% or above about 130%
Beta2AR agonist: agonists of human beta-2 adrenergic receptor inducing internalization; P07550; Am2.2-beta2AR cells, FAP receptor internalization, flow cytometry; response, % (concentration not given with the values); 340,000 compounds, 0.43% hits;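 active = response above a set limit, near 3 SD of response in nonfluorescent compounds, cut at about 42% in these data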
Large screens that a line does not name were inactive; ! = a repeat was not active; [ ] = another dose, or the depositor's remark.

CCn1cc(C(=O)NC(C)C23CC4CC(CC(C4)C2)C3)cn1 (configuration not stated)	none
COc1ccc(OC)c2c1C(=O)C(Cl)=C(Cl)C2=O	Beta2AR agonist 97
N#C/C(=C/c1ccc(N2CCCC2)c([N+](=O)[O-])c1)c1nc2ccccc2[nH]1	Beta2AR agonist 82
CS(=O)(=O)Nc1ccc(C2=NN(S(=O)(=O)c3ccc(F)cc3)C(c3ccco3)C2)cc1 (configuration not stated)	MEKK2wt PB1 HTS 3.0
O=[N+]([O-])/C=C/c1c(OCc2ccccc2)ccc2ccccc12	Beta2AR agonist 89
CN(C)CC#CCC(O)(c1ccccc1)C1CCCCC1 (configuration not stated)	none
O=C(O)c1ccc(NC(C(=O)c2ccccc2)c2ccccc2)cc1 (configuration not stated)	none (no result: MEKK2mut PB1 HTS, GRK2 aptamer HTS, MEKK3 PB1 HTS, MEKK2wt PB1 HTS)
CCNc1c(NS(=O)(=O)c2ccc(F)c(Cl)c2)c(=O)oc2ccccc12	none
CC(C)CC(=O)NC(=S)Nc1ccc(N2CCCC2)c(Cl)c1	none
COc1ccc(CN(C)S(=O)(=O)c2c(C)noc2C)cc1OC	none (no result: MEKK2mut PB1 HTS, MEKK3 PB1 HTS, MEKK2wt PB1 HTS)
Cc1cccc(Cn2c(=O)c3c(nc4n3CCN4Cc3ccco3)n(C)c2=O)c1	MEKK3 PB1 HTS 2.0[inhibitor], MEKK2wt PB1 HTS 2.0[inhibitor]
O=C(OCCCc1cc2ccccc2c(=O)o1)c1ccc2c(c1)OCO2	none (no result: MEKK2mut PB1 HTS, MEKK3 PB1 HTS, MEKK2wt PB1 HTS)
CC(C)c1ccc(-c2nc3ccccc3s2)cc1	MEKK2wt PB1 HTS -3.0
COc1ccc(OCC(=O)N2N=C(C(F)F)CC2(O)C(F)F)cc1 (configuration not stated)	none
NS(=O)(=O)c1ccc(N=Nc2c[nH]c(=O)c(O)c2)cc1	none
CN(C(=O)COC(=O)c1ccc2c(c1)OCCO2)C1CCCCC1	none (no result: MEKK2mut PB1 HTS, GRK2 aptamer HTS, MEKK3 PB1 HTS, MEKK2wt PB1 HTS)
COc1cc2ccccc2cc1C(=O)N1CCN(C(C)=O)CC1	none
Cc1cccc(CN2C(=O)/C(=C\c3ccc(C(=O)NCCN4CCOCC4)cc3)Sc3ccccc32)c1	Beta2AR agonist 46
CCCCNc1c(-c2ccc(OC)c(SC3CCCCC3)c2)nc2ccc(C)cn12	Beta2AR agonist 76 (no result: MEKK2mut PB1 HTS, MEKK3 PB1 HTS, MEKK2wt PB1 HTS)
O=C(Cn1ncc(Cl)c(Cl)c1=O)Nc1ccc2c(c1)OCO2	none (no result: MEKK2mut PB1 HTS, MEKK3 PB1 HTS, MEKK2wt PB1 HTS)
CCc1cc(C(=O)c2ccc(C)cc2)c(NC(=O)CCl)s1	none
CCOC(=O)c1c(-c2ccccc2)oc2ccc(OCC(O)CN(C)C)cc12 (configuration not stated)	MEKK2mut PB1 HTS 25, MEKK2wt PB1 HTS 162
CCCCC(=O)Nc1ccc2c3c(cccc13)CC2	Beta2AR agonist 45.6
COc1cc(OC)c2c(-c3ccccc3)cc(=O)oc2c1C(CC(=O)N1CCCC1)c1ccc2c(c1)OCO2 (configuration not stated)	none (no result: GRK2 aptamer HTS)
CN(C)c1ccc(C2N(c3ccc(F)cc3)C(=O)C3CCCN32)cc1 (configuration not stated)	MEKK2wt PB1 HTS 18
CCCCOc1ccc2ccccc2c1C=O	none
CCOc1ccc(NC(=O)Nc2ccon2)cc1	none
C=CCN(c1ccccc1)S(=O)(=O)c1cccc(C(=O)Nc2ccc(N3CCOCC3)cc2)c1	none (no result: MEKK2mut PB1 HTS, GRK2 aptamer HTS, MEKK3 PB1 HTS, MEKK2wt PB1 HTS)
O=C(Cn1cnc2ccccc21)NCc1ccccc1	none
CCOCCCNC(=S)NCCCNc1nc2c(C)cc(C)cc2cc1C#N	none (no result: GRK2 aptamer HTS)
CC1(C)CC(=O)C2=C(C1)N(Cc1ccco1)C(=O)C2(NC(=O)c1cccnc1)C(F)(F)F (configuration not stated)	MEKK3 PB1 HTS 56[inhibitor]
CS/C(=N\S(=O)(=O)c1cccs1)Nc1ccc(Br)cc1F	Beta2AR agonist 59!
Cc1c(Cl)c(=O)n2c(=O)c(Cl)c(C)n12	none
COCCCn1c(O)c(/C=C2\N=C(C#N)C(=Nc3ccc(C)cc3)O2)sc1=S	MEKK2wt PB1 HTS 33[inhibitor]
O=[N+]([O-])c1ccc(Cl)cc1P(=O)(O)c1cc(Cl)ccc1[N+](=O)[O-]	none (no result: MEKK2mut PB1 HTS, GRK2 aptamer HTS, MEKK3 PB1 HTS, MEKK2wt PB1 HTS)
COc1ccc(-n2nc3c(N4CCC(C(=O)NCc5ccccc5C)CC4)nnc(C)c3c2C)cc1	Beta2AR agonist 82
CN(C)c1ccc(C2N(c3ccc(Cl)cc3)C(=O)C3CCCN32)cc1 (configuration not stated)	none
COc1cc(NC(=O)COc2cc3oc(=O)cc(C)c3cc2Cl)cc(OC)c1OC	Beta2AR agonist 46
Clc1cccc(CSc2ccc(-c3ccco3)nn2)c1	none
CCOc1ccc(CN2CCNC(=O)C2CC(=O)NC2CCOCC2)cc1 (configuration not stated)	none
COc1ccc(OCC(=O)N(Cc2ccc(C)o2)C2CCS(=O)(=O)C2)cc1 (configuration not stated)	none
COc1ccc(/C=C/C(=O)c2cc(F)ccc2OC(=O)c2ccccc2C)cc1OC	MEKK3 PB1 HTS 150
CCC(C)C(NS(=O)(=O)c1ccc(C)cc1)C(=O)N1CCOCCOCCOCC1 (configuration not stated)	none
COc1cccc(OC)c1C(=O)Nc1sc2c(c1C(N)=O)CCN(Cc1ccccc1)C2	none
CN1C(=O)/C(=C\c2ccccc2F)Sc2ccc(C(=O)NC3CCN(Cc4ccccc4)CC3)cc21	MEKK2wt PB1 HTS 168
C=CCn1c(SCC(=O)N(C)C)nc2sc3c(c2c1=O)CCC3	none
O=c1cc(-c2ccco2)nc(SCc2cccc(Cl)c2)[nH]1	MEKK2wt PB1 HTS -8.0
O=C(NCCc1ccccn1)c1c(-c2ccsc2)sc2ccccc12	GRK2 aptamer HTS 70 (no result: MEKK2mut PB1 HTS, MEKK3 PB1 HTS, MEKK2wt PB1 HTS)
COc1ccc(C(=O)/C=C/C(=O)N(CC(=O)NC2CCCCC2)Cc2cccs2)c(O)c1	Beta2AR agonist 115
Cc1ccccc1C(=O)N1CCN(c2ccccn2)CC1	GRK2 aptamer HTS 45
Nc1nc(Cn2nnc(-c3ccccc3F)n2)nc(N2CCOCC2)n1	Beta2AR agonist 52
CCOC(=O)c1c(NC(=O)C2C3C=CC(C3)C2(C)C(=O)O)sc2c1CCCC2 (configuration not stated)	GRK2 aptamer HTS 64
CCOc1ccccc1C1C2C(=O)N(c3ccccc3)C(=O)C2ON1c1ccccc1 (configuration not stated)	GRK2 aptamer HTS 94
CC(=O)c1sc(NC(=O)c2ccc(F)c(S(=O)(=O)N3CCOCC3)c2)nc1C	none (no result: MEKK2mut PB1 HTS, MEKK3 PB1 HTS, MEKK2wt PB1 HTS)
O=C(O)CCc1ccc(S(=O)(=O)Nc2cc(C(F)(F)F)ccc2N2CCCC2)cc1	none (no result: MEKK2mut PB1 HTS, GRK2 aptamer HTS, MEKK3 PB1 HTS, MEKK2wt PB1 HTS)
Cc1cc(C)cc(C(=O)NC(CC(N)=O)c2ccc(NC3CCCCC3)c([N+](=O)[O-])c2)c1 (configuration not stated)	none
COc1ccc(CN2CCN(S(=O)(=O)c3ccc(F)cc3)CC2)cc1OC	MEKK3 PB1 HTS 13[inhibitor], MEKK2wt PB1 HTS 22[inhibitor]
COc1ccc(CNCCCC(=O)Nc2c(Cl)ccc(C)c2Cl)cc1OC	none
O=C(Nc1ccc(N2CCCC2)c(Cl)c1)c1cccc(-c2cc3ccccc3oc2=O)c1	Beta2AR agonist 61
CN(C)CCCN(C(=O)c1ccc(S(=O)(=O)N2CCc3ccccc3C2)cc1)c1nc2c(F)cccc2s1	MEKK2mut PB1 HTS 45, MEKK2wt PB1 HTS 208
COc1ccc2nc(NC(=O)CNS(=O)(=O)c3cccs3)sc2c1	none
